Screens from PubChem.
Pf Dd2 inh: blocks in vitro growth of P. falciparum Dd2; P. falciparum Dd2 growth, SYBR Green, 72 h; Potency, µM (series often up to 28.9 µM), for inactives: at the highest dose activity, negative = inhibition, most hits filed as inhibitors; 120,000 tested, 4.3% active; active = well fitted inhibition curve with a large enough effect;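 note: plate controls were DMSO vehicle for no effect and reference drug for full effect; nearly all actives have a fitted effect of over 65% in size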
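Infected erythrocytes (Dd2, 0.3% parasitemia, 2.5% hematocrit final) are added to compound in RPMI-1640/Albumax II medium, grown 72 h at 37C in low oxygen, then lysed with saponin/Triton-X containing SYBR Green and read by fluorescence.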
* marks the source's active call; other numbers are inactive results; i = inactive; [ ] = remark or other dose. Shown is part of a subset that was picked to be rich in hits. Potency is the fitted concentration of half-maximal effect.

SMILES	Pf Dd2 inh
CC1=C[C@@H](CNCc2ccc(Cl)cc2)[C@H](C(C)C)C[C@H]1Cc1nnc(-c2cncn2C)o1	3.98µM*
CN(CC1CCOC1)S(=O)(=O)c1cccc(F)c1 (centres undefined)	28.5%[5.79 µM]
COc1ccc(/C=C/C(=O)Nc2nc3n(n2)C(c2ccc(F)cc2)C=C(c2ccccc2)N3)cc1 (centres undefined)	8.91µM*
COc1ccccc1CNC(=O)C1CCN(C(=O)c2nnn3c2COC(c2ccc(C)cc2)C3)CC1 (centres undefined)	4.6%
CCN(CC)C(=O)CC[C@H]1CNC(=O)[C@@H]2[C@@H](CCN2Cc2ccc(F)cc2)N1C	-4.0%[44.1 µM]
COc1ccc(C2Cn3nnc(C(=O)N4CCC(C(=O)NCC5CC5)CC4)c3CO2)cc1 (centres undefined)	i
O=C(CN1C(=O)CNC1=O)NCc1cccnc1Oc1ccccc1F	-1.5%
O=C(c1ccc2nc(-c3ccccc3)cn2c1)N1C[C@@H]2CCC[C@H]1C2	-12.5%
CCN1c2cc(C(=O)Nc3cccc(C)c3)ccc2C(=O)N2CCCCCC21 (centres undefined)	-15.0%
COCCc1noc([C@@H]2CN(Cc3cccc(C#N)c3)C[C@H]2CO)n1	-15.8%
O=C(c1ccccc1F)N1CCCN(c2cc(-c3ccccc3)[nH]n2)CC1	i
CN1CC(=O)N(c2ccc(Cl)cc2)Cc2c(NCc3cccs3)ncnc21	i
CCOC(=O)c1cc(-c2ccc(C)cc2)n(CC(=O)Nc2ccc(OC)c(Cl)c2)c1C	-0.4%
CCC(c1cccnc1)N(C)C(=O)c1cc(COc2ccccc2)[nH]n1 (centres undefined)	4.8%
CCOC(=O)c1ccc(N2C(=O)c3[nH]nc(-c4ccccc4)c3C2c2ccc(CC)cc2)cc1 (centres undefined)	10µM*
O=C(c1ccc(Cl)s1)N1CCC(n2cc(-c3nc(-c4ccccc4)no3)nn2)CC1	-0.6%
COc1cccc(C2Cn3nnc(-c4nc(-c5ccc(C(F)(F)F)cc5)no4)c3CO2)c1 (centres undefined)	-12.8%
Cc1ccc(CNC(=O)N2CCCN(C(=O)C3CC3)C(c3ccccc3)CC(=O)NCC2)cc1 (centres undefined)	-8.8%
O=C(N[C@@H]1CN(C(=O)Nc2cccc(C(F)(F)F)c2)CCC[C@H]1O)c1ccc(OCc2ccccc2)cc1	7.08µM*
COc1ccc(-n2ncc(C(=O)N3CCN(c4ncccn4)CC3)c2C2CCN(C(=O)OC(C)(C)C)CC2)cc1	19.7%
O=C1CCN(S(=O)(=O)c2ccccc2)CCCN(C(=O)Cc2ccccc2)CCN1	i
CCCN(CC1CC1)C(=O)[C@@H]1CN(S(=O)(=O)CC)C[C@H]1c1ccncc1	-0.8%
O=C(c1cccnc1)N1CCC(OC2CCN(Cc3ccccc3)CC2)CC1	-15.9%
Cc1ccc(S(=O)(=O)Nc2ccc(C)n(CC(=O)N3CCOCC3)c2=O)cc1	5.8%
Cc1ccc(C2=NC3(CCN(C(=O)c4cc(F)ccc4F)CC3)ON2)cc1	i
SMILES	Pf Dd2 inh
O=C(c1cc(C2CC2)[nH]n1)N(Cc1ccc2c(c1)OCO2)C1CC1	-6.9%
O=S(=O)(c1cccs1)N1CC(c2noc(C3CCCN3CC3CC3)n2)C1 (centres undefined)	2.82µM*
O=C(NC1CCN(Cc2ccccc2)CC1)[C@H]1CN(Cc2ccccc2)C[C@H]1C(=O)O	-29.2%
COc1ccc([C@H]2CN(C(=O)c3nc(N)nc4c3CCCC4)C[C@@H]2N)cc1	-7.2%
O=C(O)C1CCc2nnc(C3CCCN(C(=O)Cc4ccccc4)C3)n21 (centres undefined)	i
COc1ccc(CCNC(=O)c2noc(-c3ccc[nH]c3=O)n2)cc1OC	0.8%
CC(C)N1CCN(C(=O)C2CCN(C(=O)N3CC4CC(C3)[C@H]3CCCC(=O)N3C4)CC2)CC1 (some centres undefined)	i
O=C(c1ccco1)N1CCC2(CCN(CCCn3cccn3)CC2)C(CO)C1 (centres undefined)	-4.3%
Cc1cc(CNC(=O)C2(C(N)=O)CC2)c2[nH]c(-c3ccccc3)c(C)c2c1	-23.3%
CC(CCc1ccccc1)NC(=O)CC(c1cccc2c1OCO2)c1c[nH]c2ccccc12 (centres undefined)	-15.2%
CC(C)C(=O)N1CCC(Oc2ncccc2C(=O)N2CCCCC2)C1 (centres undefined)	-8.7%
Cc1nc2c(c(-c3ccc(O)cc3)n1)CN(Cc1ccc(C(F)(F)F)cc1)CCC2	0.891µM*
CCOc1ccccc1NC(=O)CSc1c2c(nc3ccc(Cl)cc13)CCCC2	i
Cc1cc(C)cc(NC(=S)N[C@H]2CO[C@H]3[C@@H]2OC[C@@H]3n2nnnc2Oc2cccc(N(C)C)c2)c1	-5.6%
CCc1cc2c(-c3ccccc3)cc(=O)oc2c2c1OCN(Cc1ccc(F)cc1)C2	3.55µM*
COc1ccc(OC2CN(C(=O)c3ccccc3)C2)cc1	21.3%[44.1 µM]
COc1ccc(C(=O)NCC(=O)N2CCN(c3ccccn3)CC2)c(C)c1	i
CCOC(=O)C1(Cc2ccccc2C)CCCN(Cc2nccn2CC)C1 (centres undefined)	10µM*
COc1ccc(CN2Cc3[nH]cnc3C[C@H]2C(=O)NCc2ccco2)cc1	-18.2%[44.1 µM]
CO[C@H]1C(=O)N(C2CCN(C(=O)c3nn(C)c4ccccc34)CC2)[C@H]1c1ccncc1	-9.2%
O=C1Nc2ccccc2CN(CC2CCOCC2)C12CCNCC2	12.8%
